Legend:
Experiment in all cases: PBM binding z-score (relative to random genomic background probes); higher = stronger binding; sequences stand for … in GC…GCGATTGACAGCGTAGAATGAAGG
[1] = system: FXR:RXRa (NR concentration 270 nM, RXRa partner concentration 90 nM)
In short: (§1)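 The probes on custom Agilent 4×180K protein-binding microarrays were double-stranded, with 34-nt variable regions bearing direct-repeat seeds, single-nucleotide variants, half-site ablations and random human genomic background sequences. Incubation lasted 1 h with ligand-free nuclear receptor dimers in PBS pH 7.4, 2% milk, 0.02% Triton X-100, 1 mM DTT, 0.2 mg/mL BSA and 0.4 mg/ml salmon testes DNA. Antibodies against each partner (one per run) detected bound dimers, and fluorescence scans were regression-normalized. Binding z-scores take the random background probes as reference.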

[2] = system: LXRa:RXRa (NR concentration 270 nM, RXRa partner concentration 90 nM)
In short: as §1

[3] = system: LXRa homodimer (NR concentration 270 nM)
In short: as §1

[4] = system: LXRb:RXRa (NR concentration 270 nM, RXRa partner concentration 90 nM)
In short: as §1

[5] = system: LXRb homodimer (NR concentration 270 nM)
In short: as §1

[6] = system: PPARa:RXRa (NR concentration 270 nM, RXRa partner concentration 90 nM)
In short: as §1

[7] = system: PPARg:RXRa (NR concentration 180 nM, RXRa partner concentration 90 nM)
In short: as §1

[8] = system: PPARg:RXRa 270nM:90nM, anti-RXR (NR concentration 270 nM, RXRa partner concentration 90 nM)
In short: as §1

[9] = system: PPARg:RXRa 30nM:10nM, anti-RXR (NR concentration 30 nM, RXRa partner concentration 10 nM)
In short: as §1

[10] = system: PPARg:RXRa 90nM:30nM, anti-RXR (NR concentration 90 nM, RXRa partner concentration 30 nM)
In short: as §1

Sequence | PBM binding z-score [1] | PBM binding z-score [2] | PBM binding z-score [3] | PBM binding z-score [4] | PBM binding z-score [5] | PBM binding z-score [6] | PBM binding z-score [7] | PBM binding z-score [8] | PBM binding z-score [9] | PBM binding z-score [10]
TCATATAGGTAAAGGTAAAAGTCGAACGATATGA | 0.715 | 1.06 | -0.299 | 0.926 | -0.151 | 2.1 | 2.75 | 3.46 | 4.13 | 3.8
GCTTCTAGATCAAGGTTAAGAAAGACTAAGCTAA | -0.054 | 0.652 | -0.313 | 0.697 | -0.427 | 1.58 | 0.749 | 1.77 | 0.224 | 1.13
CGTCCTAGGTCAGAGAGGTCAGTGAATGCCGAGT | 3.96 | 3.93 | 2.32 | 3.09 | -0.0595 | 3.75 | 2.04 | 3.12 | 0.277 | 1.95
CCTACTGGGCCAAGGTCATTAATCAGTCAAAGCA | 2.47 | 2.57 | 1.18 | 2.82 | -0.0551 | 3.71 | 3.45 | 4.19 | 1.47 | 3.23
CCTAGCTGGTCAAGGTCACACACGCTATAGGTAC | 4.92 | 3.91 | 1.74 | 3.43 | 0.392 | 4.23 | 2.76 | 3.05 | 0.699 | 1.94
TCATATAGGTCATACAGGTGAAAGTCGGCATCTA | 6.18 | 5.45 | 1.98 | 4.49 | 1.72 | 5.68 | 7.05 | 6.57 | 5.26 | 6.25
ATCTCAAGGTAAAGATAGTTCAGTGAATGCAAAT | 0.707 | 5.22 | 0.562 | 1.38 | 0.331 | 0.546 | 0.372 | 0.508 | 0.448 | 0.296
TCTATTAGTTGAAGGGCATCCGACGAGTCCGTTT | 0.895 | 0.85 | 0.486 | 0.661 | 0.284 | 0.934 | 0.123 | 2.03 | 3.75 | 2.78
TCTCGCAGGACACGAAGGTCAGAGCTTTCCAGAG | 1.36 | 1.16 | 0.275 | 1.43 | -0.948 | 1.92 | 0.556 | 1.75 | 1.75 | 1.74
CGTCAAAGTTCAACTAAGGTGACGTAAAGCACGC | 7.03 | 6.44 | 4.17 | 4.04 | 2.05 | 5.05 | 5.01 | 5.86 | 2.52 | 4.48
ACTATTAATTGACTTAGGGCAACCGATACGACGC | 0.0871 | 0.356 | 1.02 | 0.353 | 1.25 | 0.0941 | 1.05 | 0.505 | 0.559 | 0.814
AATCAAAGTTCAGGACGAGGTAACGTAAAGCACG | 3.75 | 4.39 | 2.25 | 2.03 | 0.58 | 3.2 | 2.07 | 2.19 | 0.724 | 1.26
CGTCCAAGGTCAGGAGGTCAGTGAAAGCGACGTG | 6.23 | 4.55 | 1.15 | 3.64 | -0.0727 | 5.43 | 4.93 | 5.41 | 1.89 | 4.06
TCTGCTAGGTCAGTTGGTCAGCTCACGAGCTGCC | 1.02 | 0.925 | -0.62 | 0.62 | 0.255 | 1.53 | 0.508 | 1.87 | 1.28 | 1.87
CGAACTAGGTCAGAACAGGCCAGTGAAGGATGAT | 1.1 | 0.652 | -0.282 | 0.231 | -0.675 | 3.02 | 4.88 | 4.38 | 1.91 | 3.5
GCTGCTAGGGCAACTGATGGTCAGCTAAAGCTCG | -0.599 | -0.0812 | -0.858 | -0.846 | -0.673 | -0.536 | -0.394 | -0.642 | -1.04 | -0.914
CAGCCTAGGTCAGGGCTAGTATAGGAGGAACGTT | 1.42 | 0.697 | -0.359 | 0.186 | -1.36 | 1.99 | 0.77 | 0.899 | -0.0707 | 0.264
TCTGCTAGCTCAACGATGGTCAGCTAATCTGCTA | -0.518 | -0.557 | -0.771 | -1 | -1.03 | -0.335 | -0.32 | 0.116 | 1.25 | 0.838
CGAACTAGGTCATTGACAGGACAGTGCATAGTAA | 4.46 | 3.18 | 0.766 | 2.04 | -0.0575 | 4.8 | 7.55 | 6.33 | 3.65 | 5.79
TCATATAGGTAAAAGGTGAAAGACGGTGTGGTAA | 2.04 | 2.03 | 0.309 | 2.05 | 0.213 | 5.1 | 9.86 | 8.73 | 9.9 | 10.6
ACTATTAGCTGACTTAGGGCAACCGATACGACGC | 0.00773 | -0.128 | 0.194 | -0.149 | 0.546 | -0.0754 | 0.886 | 0.11 | -0.102 | 0.0192
ATCTCTAGGTGACCAAGTTCAGTGAATGCCGAAC | 0.185 | 0.357 | 0.0777 | 0.467 | 0.278 | 1.9 | 1.99 | 1.7 | 0.308 | 1.05
TCAGACAGGTGAAGGTAGCTCAGGTACGCAGTCG | 0.513 | 0.567 | -0.0814 | 0.434 | -0.218 | 1.02 | 0.481 | 1.75 | 3.33 | 2.65
TGAATGAGGTTAGAAGATCAGGGAACGTTGCAAA | 0.452 | 0.337 | -0.383 | 0.0743 | -0.188 | 1.59 | 0.84 | 1.29 | 0.759 | 0.966
